Screens deposited in PubChem BioAssay by several laboratories.
The list is not random: actives were taken first. Their share in the collection is about 1.4%.
Bcl-2 Bim block: inhibitors of Bim-Bcl-2 binding, primary screen, biochemical, multiplexed, human Bcl-2 family | Apoptosis regulator Bcl-2 (Homo sapiens), P10415 | Bead-based flow cytometry, Bim peptide-Bcl-2 binding | inhibition, % at 10 µM | 0.06% of 190,000 active | AID 950, 2007; in the data active = inhibition above about 40%;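 also: 0% = no compound wells with probe peptide and 100% = reference peptide inhibitor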
Bcl-W Bim block: inhibitors of Bim binding to Bcl-W, primary screen, biochemical, multiplexed, bead-based flow cytometry | 0.02% of 190,000 active | Bim peptide-Bcl-W binding | Bcl-2-like protein 2 (Homo sapiens), Q92843 | inhibition, % at 10 µM | AID 952, 2007;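 also: 0% = bound tracer without compound and 100% = peptide blocker; higher means less fluorescent Bim peptide bound to Bcl-W beads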
Wee1 stabilizer: Wee1 degradation inhibitors, primary screen, cell-based, HeLa, Wee1K328M-luciferase, luminescence. Wee1-like protein kinase (Homo sapiens), P30291. HeLa Luc-Wee1K328M stability; 100% = proteasome inhibitor MG132 effect. reporter increase, % at 5 µM. 1.2% of 220,000 active. AID 1321, 2008;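 active = activation above the mean of all tested compounds plus 3 SD, set per screening run, cut at about 8.8% in these data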;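 also: cells exposed to compound for 20 h before luminescence read; 0% = DMSO alone and 100% = MG132 at 30 µM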
Target sequence (P30291 whole entry K328M): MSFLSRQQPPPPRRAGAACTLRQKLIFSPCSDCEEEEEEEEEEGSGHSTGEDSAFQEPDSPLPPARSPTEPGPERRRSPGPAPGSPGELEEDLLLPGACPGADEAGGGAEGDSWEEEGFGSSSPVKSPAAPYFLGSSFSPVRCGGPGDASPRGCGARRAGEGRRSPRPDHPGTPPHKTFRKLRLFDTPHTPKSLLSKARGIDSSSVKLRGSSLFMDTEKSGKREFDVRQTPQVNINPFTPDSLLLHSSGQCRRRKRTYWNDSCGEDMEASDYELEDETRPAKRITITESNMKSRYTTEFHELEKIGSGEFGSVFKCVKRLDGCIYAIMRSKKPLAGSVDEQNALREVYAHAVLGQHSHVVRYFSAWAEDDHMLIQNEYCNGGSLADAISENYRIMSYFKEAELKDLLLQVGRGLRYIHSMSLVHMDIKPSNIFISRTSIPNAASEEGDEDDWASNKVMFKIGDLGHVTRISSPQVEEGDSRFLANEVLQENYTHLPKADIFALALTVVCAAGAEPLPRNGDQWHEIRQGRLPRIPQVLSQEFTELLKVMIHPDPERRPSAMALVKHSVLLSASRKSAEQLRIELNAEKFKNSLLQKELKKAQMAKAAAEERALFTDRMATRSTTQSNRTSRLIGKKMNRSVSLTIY
Bcl-XL Bim block: inhibitors of Bim-Bcl-XL binding, primary screen, biochemical, multiplexed, bead flow cytometry, human Bcl-XL; AID 1007, 2008; Bcl-2-like protein 1 (Homo sapiens), Q07817; Bim peptide-Bcl-XL binding, fluorescence; inhibition, % at 10 µM; 0.04% of 190,000 active
Bim-Bfl-1: inhibitors of Bim binding to Bfl-1, primary screen, biochemical, multiplexed, bead-based flow cytometry. Bcl-2-related protein A1 (Homo sapiens), Q16548. Bim-Bfl-1 binding inhibition. inhibition, % at 10 µM. 0.12% of 190,000 active. AID 1008, 2008;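 also: 0% = wells without compound plus tracer and 100% = blocker peptide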
Bcl-B Bim block: inhibitors of Bim-Bcl-B binding, primary screen, biochemical, multiplexed, human Bcl-2 family | Bcl-2-like protein 10 (Homo sapiens), Q9HD36 | bead-based flow cytometry, Bim peptide-Bcl-B binding | inhibition, % at 10 µM | 0.073% of 190,000 active;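 also: 0% = tracer peptide without compound and 100% = reference inhibitor peptide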
Starred values were filed as active, the others as inactive; / = not tested or not shown. Rule as the data show it, unless noted: active = inhibition above about 40%.

SMILES	Bcl-2 Bim block	Bcl-W Bim block	Wee1 stabilizer	Bcl-XL Bim block	Bim-Bfl-1	Bcl-B Bim block
COc1ccccc1N(CC(=O)NC1CCCCC1)S(=O)(=O)c1cccs1	/	/	9.9*	/	/	/
CCC(C)(C)c1ccc(OCCCC[n+]2cccc(C)c2)c(C(C)(C)CC)c1	1	4	-1	0	-1	0
CCCCOC(=O)c1nc(Cl)c(Cl)c(N)c1Cl	25	-2	-1	3	2	42*
C/C=C(\C)CN1CCCC(CO)(Cc2ccccc2)C1 (stereo not drawn)	-1	0	-1	0	-5	-2
CC1CC(C)CN(S(=O)(=O)c2ccccc2[N+](=O)[O-])C1 (stereo not drawn)	-5	-2	-1	-5	-1	-7
CN(C)c1cccc(C(=O)Nc2cccc(F)c2)c1	-6	0	2	-5	-5	-9
O=C(Nc1ccc(-c2ccc3nncn3n2)cc1)c1ccc(Br)o1	4	-4	0	-3	-2	-7
Cc1nonc1NC(=O)CSc1nnc(-c2ccoc2C)n1C	33	24	2	43*	44*	23
COc1ccccc1N1CCN(C(=O)c2ccc(CS(=O)(=O)c3ccccc3OC)o2)CC1	-4	-2	9.8*	-4	-2	0
NS(=O)(=O)c1cc2c(cc1Cl)NC(CSCc1ccccc1)=NS2(=O)=O	-1	-8	-3	-3	1	-3
CC(C)n1c(=S)[nH]c2scc(-c3cccs3)c2c1=O	/	/	9.1*	/	/	/
CC(C)COc1cccc(C(=O)NC(=S)NCc2cccnc2)c1	-5	-3	2	-3	-1	-4
CCn1c(COc2ccccc2OC)nnc1SCC#N	-11	-3	10*	-3	-5	-7
CCCCc1cn([C@@H](CCCCNC(=O)OC(C)(C)C)C(=O)N2CCN(C(=O)OC(C)(C)C)CC2)nn1	-3	0	5	-2	-5	-4
COc1ccc(OC)c(S(=O)(=O)n2ccnc2C)c1	-9	-1	0	-8	-15	-7
CCOC(=O)c1sc(NC(=S)NC(=O)C2CC2)cc1C	-2	-7	-2	-10	-2	-6
C=CCn1cnc2c(nnn2Cc2ccc(F)cc2)c1=O	/	/	4	/	/	/
Cc1ccc(C(=O)NCCCc2ccccc2)s1	-5	-5	3	-5	-2	-4
Cc1ccc(C(=O)N/N=C2/NC(=O)CC(C(=O)Nc3ccccc3)S2)cc1 (stereo not drawn)	26	28	5	40*	28	26
C#CCn1cc(C=C2C(=O)c3ccccc3C2=O)c2ccccc21	58*	39	-4	24	39	71*
COC1=C(Nc2ccccc2OC)C(=O)c2ccccc2C1=O	/	/	0	/	/	/
COc1ccc(COc2cc(-c3cccc(OC)c3)nc3ccc(NC(C)=O)cc23)cc1	1	0	-2	0	4	-1
O=S(=O)(Nc1ccc(N2CCOCC2)cc1)c1ccccc1	-3	3	-3	1	-5	-2
Fc1ccc(C2=Nc3cccc4cccc(c34)N2)cc1	21	37	-2	10	49*	0
CCN(CC)CCCN(Cc1cc2cc(OC)c(OC)cc2[nH]c1=O)C(=O)Nc1ccccc1	-1	1	9.9*	-4	-13	-5
CC1=C(C(=O)OCC2CCCO2)C(c2ccc(C)cc2)C2=C(CC(C)(C)CC2=O)N1 (stereo not drawn)	-2	0	0	0	-5	-3
Cc1ccc(C)c(/C=C/C(=O)c2ccccc(=O)c2O)c1	24	23	6	17	41*	-29
COc1cccc(NC(=O)CSc2nncn2N)c1	28	23	3	39	41*	22
Cc1cccc(N(CC(=O)NC2CCCC2)C(=O)CCCC(=O)Nc2ccccn2)c1	-6	-1	0	0	0	0
